Measurements taken from the supplement of paper PMC10127200.
Counter-ions that a name gives are not always drawn.

Assays:
Experiment in all cases: Euclidean distance of Cell Painting phenotypic profile (signed KS, 77 features) to DMSO centroid (dimensionless distance); 5 or 10 uM (library dependent); higher = stronger phenotypic change vs DMSO (phenoactivity)
Conditions in all cases: 48 h
[1] = test system: 786-O
In short: (§1)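 Phenoactivity is defined as the Euclidean distance from a compound profile to the median vehicle profile. Each profile comprised 77 Harmony features, scored as signed Kolmogorov-Smirnov statistics versus same-plate vehicle wells, then plate-position corrected, correlation-weighted and replicate-averaged at the top dose. Five cancer lines and one healthy fibroblast line were exposed to library compounds for 48 h at 10 or 5 uM (0.1% DMSO final).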

[2] = test system: A549
In short: as §1

[3] = test system: DU145
In short: as §1

[4] = test system: FB
In short: as §1

[5] = test system: HEPG2
In short: as §1

[6] = test system: OVCAR4
In short: as §1

Compound | Euclidean distance [1] | Euclidean distance [2] | Euclidean distance [3] | Euclidean distance [4] | Euclidean distance [5] | Euclidean distance [6]
Cc1ccc(CNc2ncnc3ccc(-c4ccc(CO)o4)cc23)o1 | 1.8 | 1.95 | 1.67 | 1.25 | 2.04 | 1.67
O=C(OCc1ccccc1)c1ccccc1 [Benzyl benzoate] | 0.857 | 1.28 | 0.936 | 0.794 | 0.831 | 1.33
COc1ccc2c(O[C@@H]3C[C@H]4C(=O)N[C@]5(C(=O)NS(=O)(=O)C6CC6)C[C@H]5/C=C\CCCCN(C)C(=O)[C@@H]4C3)cc(-c3nc(C(C)C)cs3)nc2c1C [Simeprevir] | 1.38 | 2.3 | 1.29 | 0.939 | 0.799 | 1.23
O=C(NC[C@H]1CN(c2ccc(N3CCOCC3=O)cc2)C(=O)O1)c1ccc(Cl)s1 [Rivaroxaban] | 1.33 | 1.15 | 0.946 | 0.949 | 0.52 | 1.51
Cc1ccc(=O)n(-c2ccccc2)c1 [Pirfenidone] | 1.25 | 0.718 | 1.64 | 0.845 | 0.297 | 1.38
CNC(=C[N+](=O)[O-])NCCSCc1csc(CN(C)C)n1 [Nizatidine] | 1.68 | 1.53 | 2.02 | 0.759 | 1.7 | 1.18
OC[C@@H](O)[C@@H](O[C@@H]1O[C@H](CO)[C@H](O)[C@H](O)[C@H]1O)[C@H](O)[C@@H](O)CO [Lactitol] | 0.637 | 0.843 | 0.537 | 0.733 | 0.29 | 1.17
CC(C)(C)NC(=O)N[C@H](C(=O)N1C[C@H]2[C@@H]([C@H]1C(=O)NC(CC1CCC1)C(=O)C(N)=O)C2(C)C)C(C)(C)C (some centres undefined) [Boceprevir] | 1.48 | 0.973 | 1.59 | 1.13 | 0.545 | 1.45
CC(=O)OCC(=O)[C@@]1(O)[C@H](C)C[C@H]2[C@@H]3CCC4=CC(=O)C=C[C@]4(C)[C@@]3(F)[C@@H](O)C[C@@]21C [Dexamethasone Acetate] | 1.08 | 2.1 | 2.41 | 1.85 | 0.691 | 1.67
CO/N=C(\C(=O)N[C@@H]1C(=O)N2C(C(=O)[O-])=C(C[N+]3(C)CCCC3)CS[C@H]12)c1csc(N)n1 [Cefepime Dihydrochloride Monohydrate] | 1.34 | 0.501 | 0.945 | 1.1 | 0.514 | 0.878
CC(C)(F)C[C@H](N[C@@H](c1ccc(-c2ccc(S(C)(=O)=O)cc2)cc1)C(F)(F)F)C(=O)NC1(C#N)CC1 [Odanacatib (MK-0822)] | 0.533 | 2.1 | 0.7 | 0.656 | 1.37 | 0.985
CN[C@@H]1[C@H](O)[C@H](NC)[C@H]2O[C@@]3(O)C(=O)C[C@@H](C)O[C@H]3O[C@@H]2[C@H]1O [Spectinomycin 2HCl] | 1.1 | 0.735 | 0.979 | 1.48 | 0.555 | 0.972
CCn1cc(C(=O)O)c(=O)c2cnc(N3CCCC3)nc21 [Piromidic Acid] | 1.37 | 0.767 | 0.647 | 0.879 | 0.512 | 1.02
Cc1ccc([C@@H]2O[C@H](CO)[C@@H](O)[C@H](O)[C@H]2O)cc1Cc1ccc(-c2ccc(F)cc2)s1 [Canagliflozin] | 1.32 | 1.86 | 0.716 | 1.12 | 0.807 | 1.77
NS(=O)(=O)c1ccc(NC(=O)Nc2ccc(F)cc2)cc1 | 0.711 | 1.08 | 1.36 | 1.37 | 1.44 | 0.718
Nc1nc2c(ncn2COC(CO)CO)c(=O)[nH]1 [Ganciclovir] | 1.56 | 0.816 | 0.888 | 1.25 | 0.883 | 3.37
COc1cc2c(Oc3ccc4[nH]c(C)cc4c3F)ncnc2cc1OCCCN1CCCC1 [Cediranib Maleate] | 4.34 | 4.46 | 3.51 | 4.67 | 4.09 | 5.11
CCC(=O)N1CC[C@H](Nc2ncnc3c2CN(c2cnc(OC)c(C(F)(F)F)c2)CC3)C1 [leniolisib(CDZ 173)] | 1.06 | 1.1 | 1.67 | 1.76 | 0.969 | 1.59
O=C(NC1CCNCC1)c1n[nH]cc1NC(=O)c1c(Cl)cccc1Cl | 3.37 | 3.2 | 2.81 | 4.13 | 2.47 | 3.69
